A selection: hits, their analogues and other compounds. The true share with any hit is near 4%.
esBAF inh = inhibitors of esBAF chromatin remodeling in mouse ES cells. Bmi1-luciferase knock-in reporter, 24 h; 100% = twice the neutral-well signal. reporter increase, % at 12.5 µM. 2% of 350,000 active. AID 602393; in the data active means activation above about 40%; inconclusive means no clear call, values can overlap the other calls;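 further: 0% = median of the plate's neutral control wells and 100% = double that signal; a rise in the Bmi1 reporter signal indicates esBAF inhibition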
Wnt act = activators of Wnt/beta-catenin signaling; Wnt/beta-catenin reporter cell assay, activator, plate reader; activation, % at 9.35 µM; 1.2% of 300,000 active; AID 743398; in the data active means activation above about 30%, passing the limit was not always enough; inconclusive means no clear call, values can overlap the other calls;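 further: 0% = neutral control wells and 100% = positive control wells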
MITF act = increases MITF-driven TRPM1 promoter luciferase signal; 0.75% of 300,000 active; activation, % at 12.5 µM; SK-MEL-5 TRPM1-promoter luciferase, 24 h; % of positive control, neutral wells = 0;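 active means mean activation of at least 80% with every replicate also reaching 80%; inconclusive means mean reaches 80% but some replicate falls short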;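 further: 0% = neutral control wells and 100% = parthenolide positive control wells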
C2C12 statin = suppression of simvastatin myotoxicity; 0.78% of 330,000 active; rescue of ATP level, % at 7.49 µM; C2C12 myotubes + simvastatin, ATP luminescence, 48 h; scaled: DMSO 0, geranylgeraniol control 100;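 active means mean ATP rescue above about 67%, or every replicate alone reaching that limit, limit read from the data, passing the limit was not always enough; inconclusive means no clear call, values can overlap the other calls; inactive means mean under the limit and some replicate under it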;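 further: myotubes were challenged with 10 µM simvastatin during compound exposure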
EBV LMP1 NFkB = reduces LMP1-driven NF-kappaB luciferase signal; LMP1-induced NF-kappaB luciferase reporter cells, luminescence; inhibition, % at 12.5 µM; 0.69% of 350,000 active; in the data active means inhibition above about 41%; inconclusive means no clear call, values can overlap the other calls;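 further: 0% = neutral control wells and 100% = reference inhibitor control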
TRPM1 prom inh = reduces MITF-dependent TRPM1 promoter luciferase signal; SK-MEL-5 TRPM1 promoter luciferase, 24 h; 0.83% of 330,000 active; AID 488899; inhibition, % at 12.5 µM;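 active means mean inhibition across replicates of 60% or more, whatever share of single replicates reaches that level; inconclusive means some that reach 60%, reason not given; inactive means mean inhibition across replicates below 60%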
An asterisk follows results filed as active; u = inconclusive; x = no result given.

SMILES	esBAF inh	Wnt act	MITF act	C2C12 statin	EBV LMP1 NFkB	TRPM1 prom inh
CN(C)c1ccc(/C=N/NC(=O)CSc2ccccn2)cc1	x	48*	x	x	-6	-36
COc1ccccc1/C=C/C(=O)/C=C/c1ccccc1O	29	-18	-66	26	-13	66*
O=C1[C@H]2[C@@H](c3ccccc3)N[C@]3(CCCN(Cc4ccco4)C3=O)[C@H]2C(=O)N1Cc1ccccc1	5	0	x	-6	-1	x
CCN(CC)S(=O)(=O)c1cccc(C(=O)OC2CCOC2=O)c1 (stereo not drawn)	1	-1	x	45	3	x
CCCCC(=O)Nc1cc2nn(-c3ccc(OC)cc3)nc2cc1C	42*	0	53	-7	-14	-51
Brc1ccc(-c2cn3nc4c(nc3n2)CCCC4)cc1	x	x	-37	x	38	36
CC/C(=N\OC(=O)c1ccc(OC(C)C)cc1)c1ccc(C)cc1	x	x	7	x	2	-6
CCc1c(-c2ccc(Cl)cc2)ncn1Cc1cccc(-c2ccccc2)c1	x	-3	x	x	x	x
Cc1ccc(C(=O)c2cnc3cc4c(cc3c2S(=O)(=O)c2ccccc2)OCCO4)cc1	118*	1	30	24	-18	-28
CCOC(=O)C1=C(C)NC2=C(C(=O)c3ccccc32)C1c1cccc2ccccc12 (stereo not drawn)	0	-3	-15	-52	8	15
COc1ccc(-c2nsc3c(N4CCN(S(=O)(=O)c5ccccc5F)CC4)ncnc23)cc1	5	x	2	-45	13	-6
O=C(OCc1nc2ccccc2s1)[C@@H]1CCCN1S(=O)(=O)c1ccccc1F	x	x	1	x	77*	-2
O=S(=O)(Nc1ccc(-c2csc(-c3ccccc3)n2)cc1)c1ccc(F)cc1	x	x	-2	x	-3	-2
CC(=O)Nc1ccc(Nc2nc(-c3sc(NC(C)=O)nc3C)cs2)cc1	0	1	x	-21	22	19
Cc1ccc2oc(/N=C(\N)NC(=O)C(C)(C)C)nc2c1	x	-23	x	x	66*	72*
O=C(c1ccc(Cl)s1)N1CCc2ccccc21	27	x	67	-8	-33	-67
CCOC(=O)c1ccc(NC(=O)c2cc3ccccc3o2)cc1	25	x	111*	-15	2	-112
Cc1ccc(-c2csc(NC(=O)c3ccno3)n2)cc1	60*	15	36	5	-7	-34
CCOC(=O)NNS(=O)(=O)c1cc(Br)ccc1Br	-6	8	-3	8	7	6
O=[N+]([O-])c1ccccc1OCCCOc1cccc2cccnc12	60*	13	x	-11	-7	-55
O=C(Nc1ccc2c(c1)OCO2)c1cc(-c2ccccc2Cl)on1	60*	20	u	6	-32	-110
COc1ccc(CNC(=O)c2c(O)c3cccc4c3n(c2=O)CCC4)cc1	-6	x	-3	2	3	3
O=C(NCc1ccco1)/C(=C/c1cccc(C(F)(F)F)c1)c1nc2ccccc2[nH]1	6	-6	-48	-22	-33	49
O=C(Nc1ccc(N2CCOCC2)cc1)c1cnccn1	-74	-4	x	-9	63*	25
CCc1ccc2[nH]c(=O)c(CN(CCN3CCCC3)C(=O)NC3CCCCC3)cc2c1	2	-3	-5	95*	1	7
SMILES	esBAF inh	Wnt act	MITF act	C2C12 statin	EBV LMP1 NFkB	TRPM1 prom inh
Cc1cccc(C(=O)O/N=C(\N)c2cccc([N+](=O)[O-])c2)c1	x	19	41	x	-40	-31
Cc1ccc(S(=O)(=O)NC(C)c2ccccc2)cc1[N+](=O)[O-] (stereo not drawn)	-2	1	-2	-4	50*	1
CCc1ccc(NC(=O)CCc2c(C)nn(-c3ccc(N4CCCCC4)nn3)c2C)cc1	62*	14	44	-9	-23	-99
CCc1ccc(-c2cc3c(=O)n(CC(=O)NCCCN4CCC(Cc5ccccc5)CC4)nc(C)n3n2)cc1	-21	4	-95	-40	-13	96*
c1cc(-c2noc(CCC3CCCC3)n2)ccn1	x	x	24	x	-7	-23
CCN(CC)CCNC(=O)c1ccc(NC(=O)c2cc(-c3ccco3)nc3ccccc23)cc1	1	-1	-67	-8	-15	70*
CC(C)CCNC(=O)C(c1ccncc1)N(Cc1cccs1)C(=O)Cn1nnc(-c2ccc(F)cc2)n1 (stereo not drawn)	22	u	-75	2	13	76*
COc1cc(CCC(=O)NCc2ccc(S(N)(=O)=O)cc2)cc(OC)c1OC	-1	2	6	5	-5	-3

Source: PubChem (Broad Institute)
